Screening data: PubChem BioAssay, National Center for Advancing Translational Sciences (NCATS)
DRD3 antagonist – qHTS of D3 Dopamine Receptor Antagonist: qHTS; D(3) dopamine receptor (Homo sapiens), P35462; D3R cells, DiscoveRx beta-arrestin luminescence, antagonist mode; stronger effect = lower value; max response, negative = inhibition, %; 360,000 tested, 2.5% active; AID 652054, 2013; in the data active = max response below about -50%; inconclusive = no clear call, values can overlap the other calls
Target sequence (P35462 whole entry, looked up): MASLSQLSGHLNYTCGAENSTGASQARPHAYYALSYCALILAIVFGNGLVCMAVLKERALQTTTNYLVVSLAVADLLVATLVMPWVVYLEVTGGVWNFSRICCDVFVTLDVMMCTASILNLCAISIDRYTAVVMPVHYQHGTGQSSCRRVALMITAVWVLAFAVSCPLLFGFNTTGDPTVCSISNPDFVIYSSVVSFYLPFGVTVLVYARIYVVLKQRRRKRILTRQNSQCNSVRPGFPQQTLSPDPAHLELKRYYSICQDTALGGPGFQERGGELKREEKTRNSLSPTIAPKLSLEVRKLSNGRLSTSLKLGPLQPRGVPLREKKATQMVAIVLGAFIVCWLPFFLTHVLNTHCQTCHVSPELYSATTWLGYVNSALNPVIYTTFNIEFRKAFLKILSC
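Cells plated overnight at 1500 cells/well, then exposed to library compounds with dopamine controls for 90 minutes at 37 degrees C. DiscoveRx reagent added for 30–60 minutes at room temperature; luminescence read, quantitative HTS format.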
D3 ag – qHTS of D3 Dopamine Receptor Agonist: qHTS. D(3) dopamine receptor (Homo sapiens), P35462. AID 652048, 2013. D3R DiscoveRx beta-arrestin cells, luminescence, 90 min. 410,000 tested, 0.58% active. max activation, %; in the data active = max activation above about 30%
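Agonist-mode cell screen: cells plated at 1500/well and incubated overnight at 37 °C, then exposed to library compounds for 90 min at 37 °C. Detection reagent was added for 30–60 min at room temperature, and luminescence was read.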
DT40 TDP1 CPT – qHTS for Inhibitors of human tyrosyl-DNA phosphodiesterase 1 (TDP1): qHTS in cells in presence of CPT. chicken DT40 Tdp1-/-;hTDP1 cells + 20 nM CPT, ATP luminescence, 48 h. Potency, µM (top dose mostly 46.2 µM), most hits filed as inhibitors. 420,000 tested, 12% active. AID 686979, 2013; also: nearly all actives have a fitted effect of over 55% in size
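Chicken DT40 Tdp1-/- cells complemented with human TDP1, 400 cells/well, exposed to compounds plus 20 nM camptothecin for at least 48 h at 37 C; viability read as ATP content by CellTiter-Glo luminescence.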
IL-1B inflam inh – qHTS for Inhibitors of Inflammasome Signaling: IL-1-beta AlphaLISA Primary Screen; THP-1 LPS/ATP IL-1B secretion, AlphaLISA, 16 h; stronger effect = lower value; activity change, % at 57.5 µM; 360,000 tested, 4.7% active; in the data active = activity change below about -50%; inconclusive = mostly about -30% to -49%
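THP-1 cells pretreated 1 hr with compounds (up to 57.5 uM final), then stimulated with LPS (250 ng/mL final) plus ATP (1.25 mM final); secreted IL-1B measured by AlphaLISA after 16 hr, decreased signal indicating inhibition.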
ClpP mod – qHTS Assay for Activators of ClpP; ATP-dependent Clp protease proteolytic subunit (Bacillus subtilis (strain 168)), P80244; purified B. subtilis ClpP, FRET peptide cleavage, 20 min; Potency, µM (doses to about 57.5 µM); 340,000 tested, 1.9% active; active = well fitted falling curve with a large enough effect; inconclusive = small, poorly fitted or top-dose-only effect; inactive = no such curve, though single readings can be large or run the other way; also: the source files actives as falling curves though it sought activators and does not explain the sign; nearly all actives have a fitted effect of over 65% in size
Target sequence (P80244 whole entry, looked up): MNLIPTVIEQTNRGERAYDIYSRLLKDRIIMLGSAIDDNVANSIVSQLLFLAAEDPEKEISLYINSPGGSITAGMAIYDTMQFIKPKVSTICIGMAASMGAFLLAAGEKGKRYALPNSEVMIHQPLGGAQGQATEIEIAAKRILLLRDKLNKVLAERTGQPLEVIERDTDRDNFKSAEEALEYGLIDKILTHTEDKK
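FRET quenching reversal measured ClpP activation: 10 microg/mL B. subtilis ClpP at pH 8 with the FRET-FV decapeptide, read at 430 nm after 320 nm excitation. The 20-min minus 0-min signal was scaled between DMSO/no-enzyme wells and ADEP (5.8 microM final).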
TDP1 cell noCPT – qHTS for Inhibitors of human tyrosyl-DNA phosphodiesterase 1 (TDP1): qHTS in cells in absence of CPT | DT40 Tdp1-/- hTDP1 cells, no CPT, ATP luminescence, 48 h | Potency, µM (titrated, usually from 46.2 µM), hits mostly inhibitors | 420,000 tested, 15% active; also: nearly all actives have a fitted effect of over 55% in size
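Compound effects on proliferation are scored in DT40 Tdp1-/-;hTDP1 cells in the absence of CPT. ATP levels (CellTiter-Glo luminescence) are recorded after a ≥48 hr, 37 °C incubation.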
Numbers stand for hits; . = inactive; ? = inconclusive; / = not tested or not shown. Hits are enriched below; roughly 21% of the tested compounds scored in any of these assays. Unless noted, calls follow the shape of the dose curve; as a rule, active = well fitted inhibition curve with a large enough effect; inconclusive = small, poorly fitted or top-dose-only effect; inactive = flat fitted curve, though single readings scatter.

SMILES	DRD3 antagonist	D3 ag	DT40 TDP1 CPT	IL-1B inflam inh	ClpP mod	TDP1 cell noCPT
COc1ccc(-c2ccc(/C=N/NC(=O)Cc3nnc(N)s3)o2)cc1Cl	.	.	?	.	.	18µM
Cc1cc(S(=O)(=O)Nc2ccc3oc4c(c3c2)CCCC4)ccc1Cl	/	.	20.6µM	/	.	23.1µM
CCCCCCCNC(=O)C1(CC2CC(c3ccc(Cl)cc3)=NO2)CCN(C(=O)c2cc(OCC)c(OCC)c(OCC)c2)CC1 (configuration not stated)	.	.	21µM	.	.	10µM
CCC(=O)NC(c1cccs1)c1cc(Cl)c2cccnc2c1O (configuration not stated)	?	.	4.6µM	.	.	3.3µM
COc1cc(C(=O)NNC(=S)NC(=O)c2ccc(Cl)cc2)cc(OC)c1OC	.	.	?	.	.	23µM
Cc1ccc(NC(=O)C2CCCN2S(=O)(=O)c2cccc3nsnc23)cc1Cl (configuration not stated)	/	.	?	/	.	?
COc1ccccc1N1CC(C(=O)OCC(=O)c2c(N)n(C)c(=O)n(C)c2=O)CC1=O (configuration not stated)	.	.	.	.	.	.
O=c1c2c(-c3ccc([N+](=O)[O-])cc3)csc2nc2n1CCCCC2	.	.	.	.	.	?
CCc1cccc(NC(=O)C2CCCN(S(=O)(=O)c3cccs3)C2)c1 (configuration not stated)	.	.	16µM	.	.	13µM
COc1ccc(/C=N/NC(=O)c2cccc(NC(=O)c3ccccc3Cl)c2)cc1	.	.	3.66µM	.	/	4.61µM
COc1ccc(-n2ncc(C(C)NS(=O)(=O)c3cc(C)sc3C)c2C)cc1 (configuration not stated)	.	.	?	.	.	16µM
COc1ccc(-c2cc(C(F)F)n3ncc(C(=O)NCCCN4CCCC4=O)c3n2)cc1	.	.	?	.	.	16µM
CCNC1=C(Cl)C(=O)c2ccccc2C1=O	?	.	18.4µM	.	.	23.1µM
CCOC(=O)C12CC1/C(=N\O)c1ccccc1O2 (configuration not stated)	/	/	.	/	/	.
CC(C)(C)CN1CCN(Cc2nc(-c3ccc(F)cc3)cs2)CC1CCO (configuration not stated)	.	.	16µM	.	.	21µM
CCn1c(NC(=S)Nc2ccccc2)nc2ccccc21	.	.	5.2µM	.	.	4.6µM
O=C(C(Cc1ccccc1)N1C(=O)c2ccccc2C1=O)N1c2ccccc2CCc2ccccc21 (configuration not stated)	?	.	12µM	.	.	6.5µM
CCc1cc(C(=O)OC)c(NC(=O)CN2CCN(C(=O)c3ccco3)CC2)s1	.	.	?	.	.	?
Cc1cccc(NC(=O)COc2ccc3oc4c(c3c2)CCCC4)c1	/	.	16.4µM	/	.	18.4µM
CCC(=O)N1CCC2(CC1)Oc1ccc(F)cc1C(=O)C21CC(c2ccc(Cl)cc2)=NO1 (configuration not stated)	.	.	?	?	.	26µM
CCOc1c([N+](=O)[O-])cc2c(C)c(C(=O)N3CCN(C)CC3)oc2c1OCC	.	.	.	.	/	16.4µM
Cc1cccc(OCCNC(=O)c2cncc(Br)c2)c1	.	.	.	.	.	?
COc1ccc(CCN2C(=O)c3ccccc3NC2c2cc(Cl)c(O)c(OC)c2)cc1 (configuration not stated)	.	.	4.6µM	.	/	4.1µM
Cc1[nH]n(-c2ccccc2)c(=S)c1C=Nc1ccc([N+](=O)[O-])cc1	?	.	13µM	.	.	23µM
CC(=O)N1CCC2(CC1)CN(c1cccc(-c3ccccc3)c1)C2	/	/	.	/	/	?
SMILES	DRD3 antagonist	D3 ag	DT40 TDP1 CPT	IL-1B inflam inh	ClpP mod	TDP1 cell noCPT
O=C(CN1C(=O)C(c2ccccc2)Oc2cccnc21)NCc1ccccc1F (configuration not stated)	.	.	21µM	.	.	?
Cc1ccc(-c2cc3c(n2-c2ccc(C)cc2)CC(C)(C)CC3=O)cc1	/	.	.	/	.	.
C[C@H]1CN([C@@H](C)CO)C(=O)c2cccc(NC(=O)c3cnccn3)c2O[C@@H]1CN(C)S(=O)(=O)c1ccc(F)cc1	.	.	.	.	.	?
O=C1CCCC2=C1C(c1ccco1)Nc1ccc3ccccc3c12 (configuration not stated)	.	.	21µM	.	35µM	18µM
C(=N\Nc1nc(N2CCOCC2)nc(N2CCOCC2)n1)/c1cccnc1	.	.	.	.	.	.
CCc1ccc2c(c1)N(CC(C)CN(C)C)c1ccccc1S2 (configuration not stated)	/	.	?	/	/	15µM
O=C(/C=C/c1ccccc1O)c1ccc(Cl)cc1	.	.	20.6µM	?	.	23.1µM
COc1ccc(/C=C/C(=O)O)cc1S(=O)(=O)N1CCCC1	.	.	.	.	?	.
CCOc1ccccc1-c1noc(CSc2nnc(-c3ccccc3)n2-c2cccc(C)c2)n1	/	.	?	/	.	21µM
COc1cc2cc(/C=C/C(=O)c3ccco3)c(Cl)nc2cc1OC	?	.	4.1µM	.	.	4.6µM
COc1ccc2oc(=O)c(C(=O)N3CCN(c4ccc(C)cc4)CC3)cc2c1	/	.	.	/	.	?
Cc1ccc(N2CCN(CC(O)COC3CCCCC3)CC2)cc1 (configuration not stated)	-90	.	.	.	.	?
CCOc1cc2sc(N3CCC(C(=O)Nc4cc(C)cc(C)c4)CC3)nc2cc1Br	/	.	21µM	/	.	.
COc1ccccc1OCC(O)Cn1c(=N)n(CCN2CCCCC2)c2ccccc21 (configuration not stated)	?	.	?	-53	.	16µM
O=C(NCc1ccccc1Cl)c1ccc2c(O)c(S(=O)(=O)c3ccccc3)c(=O)[nH]c2c1	/	.	.	/	?	.
CN(C)Cc1ccccc1-c1cncnc1NCc1ccccc1	/	/	.	/	/	.
Cc1ccc(C)c(NC(=S)NNC(=O)c2csc3c2CCC(C)C3)c1 (configuration not stated)	-60	.	?	?	.	?
CC(Sc1nnc(-c2ccccc2F)n1C1CC1)C(=O)NC(N)=O (configuration not stated)	.	.	.	.	/	.
c1cc2c(cc1CN1CCN(C3CCCCCC3)CC1)OCO2	-51	.	.	.	.	.
CC(O)CNc1ncnc2nc[nH]c12 (configuration not stated)	.	.	.	.	.	.
Cc1cc(=O)oc2cc(OCC(=O)Nc3c(C(C)C)cccc3C(C)C)ccc12	/	.	?	/	.	13µM
CCN1c2ccccc2-c2nc3ccccc3n2C1c1ccncc1 (configuration not stated)	.	.	?	.	?	?
